Source: PubChem BioAssay (National Center for Advancing Translational Sciences (NCATS))
A selection: hits, their analogues and other compounds. The true share with any hit is near 21%.
ClpP mod = qHTS Assay for Activators of ClpP | Potency, µM (series often up to 57.5 µM), inactives show at the highest dose activity change, negative = active | ATP-dependent Clp protease proteolytic subunit (Bacillus subtilis (strain 168)), P80244 | hit rate 1.9% among 340,000 | purified B. subtilis ClpP, FRET peptide cleavage, 20 min; active = well fitted falling curve with a large enough effect; inconclusive = small, poorly fitted or top-dose-only effect; inactive = no such curve, though single readings can be large or run the other way; note: potency is the fitted concentration of half-maximal effect; the source files actives as falling curves though it sought activators and does not explain the sign; nearly all actives have a fitted effect of over 65% in size
Target sequence (P80244 whole entry, looked up): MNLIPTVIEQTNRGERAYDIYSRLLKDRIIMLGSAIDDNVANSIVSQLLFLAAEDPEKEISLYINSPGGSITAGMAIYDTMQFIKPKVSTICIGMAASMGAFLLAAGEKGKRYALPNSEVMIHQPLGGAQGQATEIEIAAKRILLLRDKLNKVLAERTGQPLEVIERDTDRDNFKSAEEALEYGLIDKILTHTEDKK
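Buffer: 100 mM Tris/HCl pH8, 100 mM KCl, 0.05% low protease BSA, 2.5% glycerol, 0.01% Tween-20. ClpP 10 microg/mL final; 20 min RT; delta FRET normalized to ADEP and DMSO controls.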
DRD3 agonist = D3 dopamine receptor (human) agonism. hit rate 0.58% among 410,000. max activation, %. D3R DiscoveRx beta-arrestin cells, luminescence, 90 min; in the data active = max activation above about 30%; note: 0% is about no effect
Target sequence (P35462 whole entry, looked up): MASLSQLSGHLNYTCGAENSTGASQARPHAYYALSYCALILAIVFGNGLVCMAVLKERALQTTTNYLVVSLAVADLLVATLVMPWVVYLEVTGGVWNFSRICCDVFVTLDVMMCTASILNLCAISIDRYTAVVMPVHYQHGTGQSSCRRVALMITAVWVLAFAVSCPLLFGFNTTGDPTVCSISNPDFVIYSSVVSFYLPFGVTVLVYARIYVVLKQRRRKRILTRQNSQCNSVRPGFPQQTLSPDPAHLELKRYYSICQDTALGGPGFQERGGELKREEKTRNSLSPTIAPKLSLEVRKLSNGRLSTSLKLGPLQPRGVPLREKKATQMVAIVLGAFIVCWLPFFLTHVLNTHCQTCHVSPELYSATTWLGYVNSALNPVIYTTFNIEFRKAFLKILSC
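Agonist-mode cell screen: cells plated at 1500/well and incubated overnight at 37 °C, then exposed to library compounds for 90 min at 37 °C. Detection reagent was added for 30–60 min at room temperature, and luminescence was read.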
IL-1B inflam inh = inflammasome signaling inhibition, IL-1 beta readout | activity change, % at 57.5 µM | THP-1 LPS/ATP IL-1B secretion, AlphaLISA, 16 h; stronger effect = lower value | hit rate 4.7% among 360,000; in the data active = activity change below about -50%; inconclusive = mostly about -30% to -49%; note: % is set by controls: 0 for no effect and ±100 for the full control effect
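Secreted IL-1B measured by AlphaLISA bead assay after 16 h compound exposure of THP-1 cells; compounds (final up to 57.5 uM) added 1 h before LPS (250 ng/mL) and ATP (1.25 mM) stimulation; lower signal means less secretion.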
TDP1 cell CPT = growth inhibition of DT40 Tdp1-/-;hTDP1 cells with camptothecin (screen for TDP1 inhibitors); chicken DT40 Tdp1-/-;hTDP1 cells + 20 nM CPT, ATP luminescence, 48 h; Potency, µM (top dose mostly 46.2 µM), without a hit: top-dose activity change, negative = growth inhibition, usual class: inhibitors; hit rate 12% among 420,000; note: potency is the fitted concentration of half-maximal effect; % is set by controls: 0 for no effect and ±100 for the full control effect; nearly all actives have a fitted effect of over 55% in size
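Cell growth measured by CellTiter-Glo luminescence after a minimum 48 h, 37 C compound exposure with 20 nM CPT in Tdp1-knockout DT40 cells stably expressing hTDP1, seeded 400/well; qHTS titration format.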
TDP1 cell noCPT = qHTS for Inhibitors of human tyrosyl-DNA phosphodiesterase 1 (TDP1): qHTS in cells in absence of CPT; DT40 Tdp1-/- hTDP1 cells, no CPT, ATP luminescence, 48 h; Potency, µM (titrated, usually from 46.2 µM), without a hit: top-dose activity change, negative = growth inhibition, most hits filed as inhibitors; hit rate 15% among 420,000; note: potency is the fitted concentration of half-maximal effect; % is set by controls: 0 for no effect and ±100 for the full control effect; nearly all actives have a fitted effect of over 55% in size
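Luminescent ATP content (CellTiter-Glo) served as the growth readout. Knockout chicken DT40 cells expressing human TDP1 were exposed to compounds without camptothecin for a minimum 48 hr at 37 °C.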
DRD3 antagonist = blocks the human D3 dopamine receptor. P35462. D3R cells, DiscoveRx beta-arrestin luminescence, antagonist mode; stronger effect = lower value. max response, negative = inhibition, %. hit rate 2.5% among 360,000. AID 652054; in the data active = max response below about -50%; inconclusive = no clear call, values can overlap the other calls; note: % is set by controls: 0 for no effect and ±100 for the full control effect
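Cells plated overnight at 1500 cells/well, then exposed to library compounds with dopamine controls for 90 minutes at 37 degrees C. DiscoveRx reagent added for 30–60 minutes at room temperature; luminescence read, quantitative HTS format.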
The depositor's hits bear a star; ? = inconclusive; nt = not tested or not shown. Unless noted, calls come from the whole dose curve; as a rule, active = well fitted inhibition curve with a large enough effect; inconclusive = small, poorly fitted or top-dose-only effect; inactive = flat fitted curve, though single readings scatter.

SMILES | ClpP mod | DRD3 agonist | IL-1B inflam inh | TDP1 cell CPT | TDP1 cell noCPT | DRD3 antagonist
CCOc1ccc(N2C(=O)CN(CC(=O)OC)C2=S)cc1 | nt | 3 | 10 | 10% | 4% | 6
C[C@H](O)[C@@H]1C(=O)N2CCc3ccc(-c4cccc(F)c4)cc3[C@@H]2C[C@@H]1N(C)S(=O)(=O)c1ccccc1 | -3% | 16 | -52* | ? | ? | 31
COc1ccc(-n2cc(-c3ccccc3)nc2SCC(=O)Nc2ccccc2C)cc1 | -4% | -5 | nt | ? | ? | nt
Nc1ccc(-c2nc3ccc(C(=O)O)cc3s2)cc1 | -51% | 1 | 4 | -30% | -26% | 11
O=C(CCN1C(=O)/C(=C/c2ccccc2)SC1=S)NCCCN1CCOCC1 | nt | 6 | -59* | ? | ? | 0
CN(C)c1ncc2nc(-c3ccc(F)cc3)c(=O)n(-c3ccccc3)c2n1 | nt | nt | nt | -2% | 28% | nt
COc1ccc2[nH]cc(CCNc3cc(-c4ccccc4C)ncn3)c2c1 | nt | nt | nt | 9.2µM* | 16µM* | nt
OC(COCc1ccc(Cl)cc1)CN1CCc2ccccc2C1 (configuration not stated) | -1% | -11 | 0 | -17% | ? | -72*
COC(=O)[C@@]1(Cc2ccc(F)cc2)[C@H]2c3cc(C(=O)N(C)C)n(CCCNc4ncc(C(F)(F)F)cc4Cl)c3C[C@H]2CN1C(=O)c1ccccc1 | -6% | -8 | 0 | ? | ? | 9
O=C(Nc1ccccn1)C(c1ccccc1)c1ccccc1 | 0% | -2 | 33 | 15µM* | 21µM* | -19
Cn1cccc1/C=N/NC(=O)c1cc(-c2cccs2)nc2ccccc12 | -3% | -7 | 21 | 8.2µM* | 5.8µM* | 5
O=c1oc2ccccc2nc1/C=C(\O)c1ccc(Br)cc1 | -3% | 2 | 3 | ? | ? | -10
Cc1cccn2c(=O)c(C(=O)NCc3ccc(F)cc3)c(O)nc12 | ? | -12 | nt | ? | ? | nt
COc1ccc(CCNC(=O)COc2cc(O)c3c(c2)OC(C)(C)CC3=O)cc1 | -5% | 2 | -15 | ? | ? | 0
Cc1ccc(N2C(=O)CC(N(CCc3ccccc3)C(=S)Nc3ccc(N(C)C)cc3)C2=O)cc1 (configuration not stated) | -1% | 8 | ? | 18µM* | ? | 1
O=C(CCl)Nc1cn(-c2ccccc2)nc1-c1ccccc1 | -14% | 0 | -97* | 2.9µM* | 3.7µM* | -6
CCCn1c(=O)c2ccccc2n2c(Sc3nnnn3-c3ccccc3)nnc12 | -13% | -6 | -8 | ? | 23µM* | -13
CCOC(=O)C1CCN(C(=O)Cn2ncc3c4ccccc4n(Cc4ccc(F)cc4)c3c2=O)CC1 | 5% | -3 | nt | 3.3µM* | 1.8µM* | nt
O=C(Nc1ccc(Cl)cn1)c1ccc2[nH]c(=O)c(=O)[nH]c2c1 | -18% | 2 | 29 | 1% | -3% | 8
Cc1ccc(S(=O)(=O)N(C)c2ccc(C(=O)N3CCC(C(N)=O)CC3)cc2)cc1 | -1% | -11 | -2 | -13% | ? | 43
CC(=O)c1c(C)[nH]c(C(=O)CN2C(=O)NC3(CCCCC3C)C2=O)c1C (configuration not stated) | nt | 4 | 32 | -2% | 6% | 12
COc1ccc(C(CNC(=O)c2ccc(-c3cccc(C(F)(F)F)c3)o2)N2CCOCC2)cc1 (configuration not stated) | -11% | -17 | -28 | ? | 21µM* | -30
OCC(O)C1OC(c2ccco2)OC(CO)C1O (configuration not stated) | nt | 6 | -2 | 0% | -1% | 4
CCCCCCNCc1cccc(Br)c1 | -1% | -31 | -23 | ? | -24% | -81*
O=C(N=C1SC2CS(=O)(=O)CC2N1c1c(Cl)cccc1Cl)C1CC1 (configuration not stated) | -1% | 0 | 42 | -18% | -11% | -18
SMILES | ClpP mod | DRD3 agonist | IL-1B inflam inh | TDP1 cell CPT | TDP1 cell noCPT | DRD3 antagonist
c1ccc2c(c1)oc1c(Nc3ccc4c(c3)OCCO4)ncnc12 | 119% | 16 | 0 | 8.9µM* | ? | 15
CN(CCC(=O)Nc1ccc2c(c1)OCO2)Cc1ccccc1 | 0% | -31 | 0 | -9% | -6% | -73*
CC1(C(=O)Nc2ccc(Cl)c(C(F)(F)F)c2)Cc2c(-c3ccc(C(N)=O)cc3)ccnc2O1 (configuration not stated) | -8% | 2 | 23 | 18µM* | 15µM* | -30
Cc1ccc(S(=O)(=O)N2CCN(C(=O)CCc3nc4ccccc4c(=O)[nH]3)CC2)c(C)c1 | nt | -10 | ? | ? | ? | 1
CC1CCN(CC2CCN(C(=O)NCc3ccccc3)CC2)CC1 | -2% | -13 | nt | 7% | 10% | nt
Cn1c(=O)c2c(nc(CN3CCc4ccccc4C3)n2Cc2ccccc2F)n(C)c1=O | -7% | 0 | -63* | 8.2µM* | 6.5µM* | 23
C#CCN(C[C@H]1[C@H](OC(=O)NC2CCCC2)[C@H](OC(=O)NC2CCCC2)C[C@@H](C(=O)OC)[C@H]1C(=O)OC)S(=O)(=O)c1ccc(C)cc1 | -1% | 6 | -60* | 13µM* | 16µM* | 2
CN(C)c1ccc(NC(=O)C(=O)C2C(=O)Nc3ccccc32)cc1 (configuration not stated) | -3% | 5 | -4 | -21% | -22% | -17
COc1ccc(C2=CC(c3ccc(OC)c(OC)c3)n3nnnc3N2)c(OC)c1 (configuration not stated) | -12% | 3 | 20 | ? | ? | 92
O=C(Nc1cccc(Cl)c1Cl)C1CCCC1 | nt | 5 | 16 | 4% | -7% | 6
CCOC(=O)c1ccc(Nc2cc(C)nc(N3CCOCC3)n2)cc1 | ? | -1 | 9 | -24% | ? | 3
COc1ccc(N(C(=O)c2ccc(Br)o2)C2C=CS(=O)(=O)C2)c(OC)c1 (configuration not stated) | 0% | 0 | 9 | ? | 18µM* | 3
Cc1ccc(NC(=O)c2nc(S(C)(=O)=O)ncc2N(Cc2ccc(C(C)(C)C)cc2)Cc2ccco2)cc1C | 0% | 1 | nt | ? | ? | nt
CCCN(C(=O)c1cn(CC(C)C)c(=O)c2cc(OC)c(OC)cc12)c1cccc(C)c1 | 0% | -4 | nt | 13µM* | 15µM* | nt
Cc1cc(C)n2[nH]c(=O)c(N=Nc3ccccc3)c2n1 | 0% | -1 | 3 | 1% | 3% | -17
CCOC(=O)C1=C(CN2CC(C)CC(C)C2)NC(=O)NC1c1ccc2c(c1)OCO2 (configuration not stated) | nt | 0 | 0 | ? | 26µM* | 0
N#C/C(=C(/O)COC(=O)c1ccccc1O)c1nc2ccccc2s1 | nt | -5 | 14 | -26% | 16µM* | 4
